Each structure is given as a SMILES string. “And” between values parts separate entries of the source, which are not always exact repeats. Equal values may be shown once. Records with an inconclusive call do not appear. Where a call stands in place of a potency, no number is given. A structure can be active in one record and inactive in another. The source made the active and inactive calls. The call rests on the fitted dose curve; in most records, active means well fitted cell-killing curve with a large enough effect in the repeat runs; inconclusive means weak or mixed curves, or effect the other way; inactive means flat fitted curve, though single readings scatter.
Potency means the concentration at half of the fitted maximal effect.

The nature of this assay: qHTS RealTime-Glo MT Cell Viability Assay in HEK293 cells - 8 hour (AID 1224887). Further: nearly all actives have a fitted effect of over 50% in size. The following applies: RealTime-Glo luminescence; series mostly up to 76.8 µM. The source says:
U.S. Tox21 Program National Center for Advancing Translational Sciences [NCATS] NIH Chemical Genomics Center [NCGC] U.S. Environmental Protection Agency [EPA] National Institutes of Environmental Health Sciences [NIEHS] National Toxicology Program [NTP] U.S. Food and Drug Administration [FDA] Tox21 Assay Overview: Measure of cell viability is critical in the cell-base assay. Analysis of cell viability is necessary for the characterization of cell responses to cytotoxic drugs and environmental stress. A RealTime-Glo MT Cell Viability Assay to monitor cell viability in real time of continues cell culture during 40 hours of compound treatment was used to screen Tox21 10K library compounds in Hek293 cells. The RealTime-Glo MT Cell Viability Assay is a nonlytic, homogeneous, bioluminescent method to measure cell viability in real time using a simple, plate-based method. The assay involves adding NanoLuc luciferase and a cell-permeant prosubstrate to cells in culture. Viable cells reduce the proprietary prosubstrate to generate a substrate for NanoLuc luciferase. This substrate diffuses from cells into the surrounding culture medium, where it is rapidly used by the NanoLuc Enzyme to produce a luminescent signal. The signal correlates with the number of viable cells, making the assay well suited for cytotoxicity studies.
Tox21 Assay Protocol Summary: The mixture of Hek293 cell suspension and reagents were dispensed at 600cells/6 ul/well in 1536-well tissue culture treated black solid bottom plates using a Multidrop dispenser. After the assay plates were incubated at a 37 C/5% CO2 incubator for 5 hours, 23 nL of compounds dissolved in DMSO, positive and negative controls was transferred to the assay plate by a pintool work station. The plates were incubated at 37 C for 40 hours. The luminescence intensity were measured at 0h, 8h, 16h, 24h, 32h and 40h time points using ViewLux plate reader during compound treatment.
Consider `CCCCCCCCCCCCN`, for which the Potency entry is “inactive and 38.9 µM (active)”.
In the case of `Nc1c(S(=O)(=O)O)cc(Br)c2c1C(=O)c1ccccc1C2=O`, the Potency result was “inactive”.
In the case of `Cc1cc(NS(=O)(=O)c2ccc(N)cc2)no1`, the Potency result is “inactive”.
Regarding `CC(=O)Nc1ccc(C(=O)O)cc1`, the Potency entry was “inactive”.
For the molecule `CC(C)(C)C(=O)C1C(=O)c2ccccc2C1=O`, the Potency result was “inactive”.
`O=Nc1ccc(O)cc1`: the Potency was 24 µM (active) and inactive.
As to `Clc1cc(Cl)c(Cl)cc1Cl`, the Potency result was “inactive”.
`CC1=C(/C=C/C(C)=C/C=C/C(C)=C/CO)C(C)(C)CCC1`: the Potency entry was “inactive”.
Take `Nc1nc2ncc(CNc3ccc(C(=O)N[C@@H](CCC(=O)O)C(=O)O)cc3)nc2c(=O)[nH]1`: the Potency entry was “inactive”.
For `COCC(=O)O`, the Potency entry is “inactive”.
Turning to `NC(=O)/N=N/C(N)=O`, the Potency entry is “inactive”.
`O=C(Cl)c1c(Cl)c(Cl)c(C(=O)Cl)c(Cl)c1Cl`: the Potency entry is “inactive”.
`NCCNCCNCCNCCN`: the Potency result is “inactive”.
Turning to `O=S(=O)(Oc1ccc(Cl)cc1Cl)c1ccccc1`, the Potency result was “inactive”.
Under `CC(C)n1c(/C=C/[C@@H](O)C[C@@H](O)CC(=O)O)c(-c2ccc(F)cc2)c2ccccc21` stands “inactive”.
With `CCCCC(CC)COC(C)=O` (stereo not given), the Potency entry was “inactive”.
`O=c1c(-c2ccc(O)cc2)coc2cc(O)ccc12`: the Potency result was “inactive”.
For `O=C(Oc1ccccc1)c1ccc(O)cc1`, the Potency result was “inactive”.
Take `Cc1ccc(N)c(S(=O)(=O)O)c1`: the Potency entry is “inactive”.
In the case of `CCCCCCCCCCC=CC1CC(=O)OC1=O` (stereo not given), the Potency entry is “inactive”.
`c1ccc2ccccc2c1`: the Potency result was “inactive”.
`CS(=O)(=O)Nc1ccc([N+](=O)[O-])cc1Oc1ccccc1`: the Potency result is “inactive”.
Regarding `O=S(=O)(O)c1cc(S(=O)(=O)O)c2c(N=Nc3ccccc3)c(O)ccc2c1`, the Potency entry is “inactive”.
Regarding `OCC#CCO`, the Potency entry is “inactive”.
Under `Oc1ccc(OCc2ccccc2)cc1` stands 853 nM (active) and inactive; under `O=[N+]([O-])C(CO)(CO)CO`, “inactive”.
Regarding `CCc1ccccc1O`, the Potency entry was “inactive”.
Consider `C[C@@H]1O[C@@H](OC[C@H]2O[C@@H](Oc3c(-c4ccc(O)c(O)c4)oc4cc(O)cc(O)c4c3=O)[C@H](O)[C@@H](O)[C@@H]2O)[C@H](O)[C@H](O)[C@H]1O`, for which the Potency result is “inactive”.
For the molecule `CC#C[C@]1(O)CC[C@H]2[C@@H]3CCC4=CC(=O)CCC4=C3[C@@H](c3ccc(N(C)C)cc3)C[C@@]21C`, the Potency was 43.6 µM (active).
Under `CCC(=O)O` stands “inactive”; under `CCCCCCC(C)(C)S`, “inactive”; under `Cc1ccc(C)c(C)c1`, “inactive”.
Turning to `CCCCCCCCC`, the Potency entry was “inactive”.
Under `OCCOCCOCCOCCO` stands “inactive”; under `O=[N+]([O-])c1cc(N(CCO)CCO)ccc1NCCO`, “inactive”.
With `CCOC(=O)/C=C\C(=O)OCC`, the Potency result was “inactive”.
For the molecule `C/C=C(C)/C=C/C=C(C)C`, the Potency result was “inactive”.
For `CCCCC(CC)COC(=O)CCCCCCCC(=O)OCC(CC)CCCC` (stereo not given), the Potency result is “inactive”.
As to `Cc1cc(Cc2ccc(N)c(C)c2)ccc1N`, the Potency entry is “inactive”.
For `NCc1cccc(CN)c1`, the Potency entry is “inactive”.

Values taken from PubChem BioAssay (Tox21).
